Values joined by “and” are separate entries in the source; they are usually repeats but may differ in a detail not shown here. Identical values can stand only once. Some compounds were tested as several samples or in several runs, with calls that do not always agree. Active and inactive are the calls of the source. How the source made its calls: active means hit-call score of the fitted dose curve at least 0.9, where 1 is the maximum; inactive means score below 0.9.
Tests used:
[1] = read-out: Matrix Metallopeptidase 1 (MMP1), MMP1 (gene 4312); assay: BSK_BF4T_MMP1: BioMAP Diversity Plus: BF4T Assay for Matrix Metallopeptidase 1 (MMP1) Biomarker Activity (AID 2284270); conditions: primary human bronchial epithelial cells with fibroblasts
Method in brief: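 MMP-1 quantified by ELISA in primary human bronchial epithelial/dermal fibroblast co-cultures, 24 hours post-dosing, with DMSO as baseline; parallel sulforhodamine B staining (560 nm) tracks overt cytotoxicity.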

[2] = read-out: Tissue plasminogen activator (tPA), PLAT (gene 5327); assay: BSK_BF4T_tPA: BioMAP Diversity Plus: BF4T Assay for Tissue plasminogen activator (tPA) Biomarker Activity (AID 2284272); conditions: primary human bronchial epithelial cells with fibroblasts
Method in brief: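 tPA level quantified by ELISA at 24 h post-treatment in bronchial epithelial/dermal fibroblast co-cultures, gain of signal scored against DMSO baseline. Parallel cultures stained with 0.1% SRB (560 nm) to flag overt cytotoxicity.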

[3] = read-out: Plasminogen Activator Inhibitor-1 (PAI1), SERPINE1 (gene 5054); assay: BSK_BF4T_PAI1: BioMAP Diversity Plus: BF4T Assay for Plasminogen Activator Inhibitor-1 (PAI1) Biomarker Activity (AID 2284273); conditions: primary human bronchial epithelial cells with fibroblasts
Method in brief: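 PAI-1 levels quantified by ELISA 24 h post-dosing in bronchial epithelial cell plus dermal fibroblast cultures. Signal gain referenced to DMSO baseline. Sulforhodamine B total-protein staining of parallel wells checked cytotoxicity.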

[4] = BSK_BF4T_SRB: Viability Assessment in the BioMAP Diversity Plus: BF4T Assay (AID 2284274); conditions: primary human bronchial epithelial cells with fibroblasts
Method in brief: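 Cytotoxicity measured as total protein: cells fixed with 10% TCA, stained with 0.1% SRB, read at 560 nm. Bronchial epithelial/dermal fibroblast co-culture, 24 h after dosing, with positive-direction fitting relative to DMSO.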

[5] = read-out: urokinase Plasminogen Activator (uPA), PLAU (gene 5328); assay: BSK_BF4T_uPA: BioMAP Diversity Plus: BF4T Assay for urokinase Plasminogen Activator (uPA) Biomarker Activity (AID 2284275); conditions: primary human bronchial epithelial cells with fibroblasts
Method in brief: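 uPA levels measured by ELISA at 24 hours in BF4T cultures (bronchial epithelial cells plus dermal fibroblasts) and compared with DMSO; cytotoxicity tracked in parallel cultures by sulforhodamine B staining.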

[6] = read-out: Matrix Metallopeptidase 9 (MMP9), MMP9 (gene 4318); assay: BSK_BF4T_MMP9: BioMAP Diversity Plus: BF4T Assay for Matrix Metallopeptidase 9 (MMP9) Biomarker Activity (AID 2284276); conditions: primary human bronchial epithelial cells with fibroblasts
Method in brief: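 MMP-9 levels were measured by ELISA after 24 h exposure of bronchial epithelial cell/dermal fibroblast co-cultures, with DMSO as baseline. Parallel cultures were stained with 0.1% SRB after TCA fixation, read at 560 nm, to flag overt cytotoxicity.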

[7] = read-out: Interleukin-8 (IL8), CXCL8 (gene 3576); assay: BSK_IMphg_IL8: BioMAP Diversity Plus: IMphg Assay for Interleukin-8 (IL8) Biomarker Activity (AID 2284277); conditions: primary human endothelial cells with macrophages
Method in brief: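 IL-8 levels were measured by ELISA 24 h after dosing in primary human venular endothelial cell–macrophage cultures, referenced to DMSO; parallel SRB staining monitored overt cytotoxicity.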

[8] = read-out: Intercellular Adhesion Molecule 1 (ICAM1), ICAM1 (gene 3383); assay: BSK_BE3C_ICAM1: BioMAP Diversity Plus: BE3C Assay for Intercellular Adhesion Molecule 1 (ICAM1) Biomarker Activity (AID 2284278); conditions: primary human bronchial epithelial cells
Method in brief: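 ELISA read-out of ICAM-1 on human lung bronchial epithelial primary cells, 24 h post-dosing; positive-direction curve fit, DMSO = baseline. SRB total-protein staining of parallel cultures flagged overt cytotoxicity.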

[9] = read-out: Interleukin-8 (IL8), CXCL8 (gene 3576); assay: BSK_BE3C_IL8: BioMAP Diversity Plus: BE3C Assay for Interleukin-8 (IL8) Biomarker Activity (AID 2284280); conditions: primary human bronchial epithelial cells
Method in brief: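 Primary human bronchial epithelial cells (BE3C system) were exposed to test chemical for 24 h, and IL-8 levels were then measured by ELISA. Activity was fitted in the positive (gain-of-signal) direction against a DMSO negative-control baseline.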

[10] = read-out: Epidermal growth factor receptor (EGFR), EGFR (gene 1956); assay: BSK_BE3C_EGFR: BioMAP Diversity Plus: BE3C Assay for Epidermal growth factor receptor (EGFR) Biomarker Activity (AID 2284281); conditions: primary human bronchial epithelial cells
Method in brief: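 Human primary bronchial epithelial cells were exposed to compound for 24 h, and cell-surface EGFR was then quantified by ELISA. Activity was fitted in the positive direction against the DMSO vehicle baseline.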

KRT18 (gene 3875) = assay: BSK_BE3C_Keratin818: BioMAP Diversity Plus: BE3C Assay for Keratin 818 Biomarker Activity (AID 2284282); conditions: primary human bronchial epithelial cells
Method in brief: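 ELISA read-out of Keratin 8/18 in BE3C human bronchial epithelial cultures, 24 h post-dosing; positive-direction fit vs DMSO baseline.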

[11] = read-out: Matrix Metallopeptidase 9 (MMP9), MMP9 (gene 4318); assay: BSK_BE3C_MMP9: BioMAP Diversity Plus: BE3C Assay for Matrix Metallopeptidase 9 (MMP9) Biomarker Activity (AID 2284283); conditions: primary human bronchial epithelial cells
Method in brief: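 Human primary bronchial epithelial cells in the BE3C system were dosed with compound for 24 h. MMP-9 was measured by ELISA, and the positive-direction response was fitted relative to DMSO as baseline. Parallel SRB staining gauged cytotoxicity.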

[12] = read-out: Plasminogen activator inhibitor-1 (PAI1), SERPINE1 (gene 5054); assay: BSK_CASM3C_PAI1: BioMAP Diversity Plus: CASM3C Assay for Plasminogen activator inhibitor-1 (PAI1) Biomarker Activity (AID 2284284); conditions: primary human coronary artery smooth muscle cells
[13] = read-out: Monocyte Chemoattractant Protein-1 (MCP1), CCL2 (gene 6347); assay: BSK_hDFCGF_MCP1: BioMAP Diversity Plus: hDFCGF Assay for Monocyte Chemoattractant Protein-1 (MCP1) Biomarker Activity (AID 2284285); conditions: primary human foreskin fibroblasts
Method in brief: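 MCP-1 ELISA readout was taken 24 hours after dosing primary human dermal fibroblasts in the hDFCGF system, with DMSO as baseline. Parallel sulforhodamine B staining of total protein tracked overt cytotoxicity.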

[14] = read-out: Vascular cell adhesion molecule 1 (VCAM1), VCAM1 (gene 7412); assay: BSK_IMphg_VCAM1: BioMAP Diversity Plus: IMphg Assay for Vascular cell adhesion molecule 1 (VCAM1) Biomarker Activity (AID 2284286); conditions: primary human endothelial cells with macrophages
Method in brief: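 ELISA read-out of VCAM-1 on venular endothelial cell/macrophage co-cultures at 24 h post-treatment, with DMSO as baseline and positive-direction fitting. Parallel sulforhodamine B total-protein staining (560 nm) served as the overt cytotoxicity measure.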

[15] = read-out: Intercellular Adhesion Molecule 1 (ICAM1), ICAM1 (gene 3383); assay: BSK_hDFCGF_ICAM1: BioMAP Diversity Plus: hDFCGF Assay for Intercellular Adhesion Molecule 1 (ICAM1) Biomarker Activity (AID 2284287); conditions: primary human foreskin fibroblasts
Method in brief: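 ICAM-1 ELISA readout 24 h after dosing, DMSO as baseline, in human dermal foreskin fibroblast cultures. Cytotoxicity checked in parallel wells by SRB staining (0.1% SRB, 10% TCA fixation, 560 nm).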

CD40, CD40 (gene 958) = assay: BSK_IMphg_CD40: BioMAP Diversity Plus: IMphg Assay for CD40 Biomarker Activity (AID 2284288); conditions: primary human endothelial cells with macrophages
Method in brief: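 ELISA read-out of cell-surface CD40 at 24 h in human venular endothelial cell/macrophage co-cultures. Activity fitted in the positive direction against DMSO; parallel SRB staining (560 nm) gauges overt cytotoxicity.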

[16] = read-out: TIMP metallopeptidase inhibitor 2 (TIMP2), TIMP2 (gene 7077); assay: BSK_hDFCGF_TIMP2: BioMAP Diversity Plus: hDFCGF Assay for TIMP metallopeptidase inhibitor 2 (TIMP2) Biomarker Activity (AID 2284289); conditions: primary human foreskin fibroblasts
Method in brief: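 Primary human foreskin fibroblasts in the hDFCGF system, dosed for 24 h; TIMP-2 level measured by ELISA, fitted in the positive direction against DMSO; cytotoxicity checked in parallel by sulforhodamine B total protein staining.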

Measured: AC50

O=S(=O)(OCC(F)(F)F)C(F)(F)C(F)(F)C(F)(F)C(F)(F)F
inactive: [1] | [2] | [3] | [4] | [5] | [6] | [7] | [8] | [9] | [10] | KRT18 (gene 3875) | [11] | [12] | [13] | [14] | [15] | CD40, CD40 (gene 958) | [16]
active: [11] 6.24 µM

C=CC(=O)OCCC(F)(F)C(F)(F)C(F)(F)C(F)(F)F
inactive: [1] | [2] | [3] | [4] | [5] | [6] | [7] | [8] | [9] | [10] | KRT18 (gene 3875) | [11] | [12] | [13] | [14] | CD40, CD40 (gene 958) | [16]
active: [13] 20.3 µM | [15] 30 µM and 38.2 µM | [16] 2.55 µM

OCC(F)(F)C(F)(F)C(F)(F)C(F)(F)C(F)(F)C(F)(F)CO
inactive: all assays above

OCC(F)(F)C(F)(F)C(F)(F)C(F)(F)C(F)(F)C(F)(F)C(F)(F)C(F)(F)CO
active: [2] 9.85 µM and 12.6 µM | [3] 15.1 µM and 13.6 µM | [4] 26.2 µM and 30 µM | [6] 27.6 µM and 23.7 µM | [7] 48.8 µM and 48.9 µM | [8] 44.7 µM and 40.3 µM | [9] 19.7 µM and 5.95 µM | [10] 30 µM and 25.2 µM | [11] 34.8 µM and 22.1 µM | [13] 51 µM and 42.3 µM | [14] 51.5 µM and 54.6 µM | [15] 54.5 µM and 46.2 µM | CD40, CD40 (gene 958) 46.5 µM and 41.2 µM
inactive: [1] | [5] | KRT18 (gene 3875) | [12] | [16]

O=C(O)CCC(F)(F)C(F)(F)C(F)(F)C(F)(F)C(F)(F)C(F)(F)C(F)(F)F
active: [7] 1.98 µM and 2.14 µM
inactive: all other assays above

OCC(O)CC(F)(F)C(F)(F)C(F)(F)C(F)(F)C(F)(F)C(F)(F)C(F)(F)C(F)(F)F (stereo unspecified)
inactive: all assays above

Reference: PubChem BioAssay (EPA / NIEHS)
